From PubChem BioAssay (NCATS)
Inconclusive results are not listed. Where a call stands in place of a potency, no number is given. Calls of active or inactive are those of the source. Unless noted, calls come from the whole dose curve; as a rule, active = well fitted curve in the direction sought with a large enough effect; inconclusive = small, poorly fitted or top-dose-only effect, or another doubt; inactive = no such curve, though single readings can be large; an effect the other way counts as inactive or inconclusive.

Assays:
[1] = qHTS profiling for inhibitors of Plasmodium falciparum proliferation (AID 504749); note: nearly all actives have a fitted effect of over 60% in size; note: potency is the fitted concentration of half-maximal effect; conditions: P. falciparum in erythrocytes, SYBR Green DNA, 72 h
How it was run: (§1)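 P. falciparum-infected erythrocytes (0.3% parasitemia, 2.5% hematocrit) incubated with compound 72 h at 37 C, 5% CO2. Parasite DNA detected by SYBR Green after lysis, overnight at room temperature; normalised to 0.29 uM artemisinin and DMSO.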

[2] = tested on: 3D7; assay: as above; conditions: P. falciparum in erythrocytes, SYBR Green DNA, 72 h; series mostly up to 28.7 µM
How it was run: as §1

[3] = tested on: 7G8; assay: as above; conditions: P. falciparum in erythrocytes, SYBR Green DNA, 72 h; series mostly up to 28.7 µM
How it was run: as §1

[4] = tested on: AA1029; assay: as above; conditions: P. falciparum in erythrocytes, SYBR Green DNA, 72 h; series mostly up to 28.7 µM
How it was run: as §1

[5] = tested on: AS120; assay: as above; conditions: P. falciparum in erythrocytes, SYBR Green DNA, 72 h; series mostly up to 28.7 µM
How it was run: as §1

[6] = tested on: ATS189; assay: as above; conditions: P. falciparum in erythrocytes, SYBR Green DNA, 72 h; series mostly up to 28.7 µM
How it was run: as §1

[7] = tested on: ATS95; assay: as above; conditions: P. falciparum in erythrocytes, SYBR Green DNA, 72 h; series mostly up to 28.7 µM
How it was run: as §1

[8] = tested on: C2A; assay: as above; conditions: P. falciparum in erythrocytes, SYBR Green DNA, 72 h; series mostly up to 28.7 µM
How it was run: as §1

[9] = tested on: CP185; assay: as above; conditions: P. falciparum in erythrocytes, SYBR Green DNA, 72 h; series mostly up to 28.7 µM
How it was run: as §1

[10] = qHTS drug screen for cell cycle checkpoint inhibitors in PARPi-resistant BRCA-mutant ovarian cancer cell lines. (AID 1963452; calls by dose curve; note: potency is the fitted concentration of half-maximal effect); conditions: PEO1/OlaR viability, CellTiter-Glo luminescence, 96 h; for Z-AUC: stronger effect = lower value
How it was run: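 PEO1, PEO4 and PEO1/OlaR ovarian cancer cells, 600 per well, exposed 96 h at 37C to a dilution series. Viability read by CellTiter-Glo luminescence, normalized to DMSO and empty wells; activity summarized as Z-AUC.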

[11] = biological target: Cytochrome P450 2D6 (Homo sapiens) (UniProt P10635); assay: qHTS for inhibitors of CYP2D6 against the NCATS DSHEA and TCM libraries (AID 1919972); conditions: CYP2D6 enzymatic inhibition, luminescence qHTS; series mostly up to 34.1 µM
How it was run: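 Luminescent P450-Glo read-out of CYP2D6 turnover of a luciferin substrate after NADPH-driven reaction of 30-45 min at room temperature. Compounds were first preincubated 15 min with enzyme at titrated concentrations; quinidine was the intraplate control.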

[12] = biological target: Cytochrome P450 2C9 (Homo sapiens) (UniProt P11712); assay: qHTS for inhibitors of CYP2C9 against the NCATS DSHEA and TCM libraries (AID 1919973); conditions: recombinant CYP2C9 enzyme activity, luminescence; series mostly up to 34.1 µM;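 note: luminogenic pro-luciferin CYP2C9 substrate turned into luciferin with NADPH regeneration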
How it was run: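 Read-out is luminescence after P450-Glo detection (30 min, RT). Before that: 15 min compound–enzyme preincubation, then 30-45 min reaction with 1x NADPH regeneration solution, substrate concentration isoform-specific.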

[13] = KB-3-1 P-gp reporter qHTS against the NCATS DSHEA and TCM libraries (AID 1919975); conditions: KB-3-1 parental cells, CellTiter-Glo luminescence viability, 72 h; series mostly up to 26.1 µM
How it was run: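 KB-3-1 parental line, 1536-well qHTS: cells seeded, ~4 h attachment, pintool compound addition, ~72 h at 37C, then CellTiter-Glo, 30 min RT, luminescence. Concentration-response format.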

[14] = qHTS Counterscreen for compound interference against the NCATS DSHEA and TCM libraries (AID 1919978); conditions: firefly luciferase detection reagent interference, luminescence;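 note: compounds preincubated with 1 µM D-luciferin or buffer before detection reagent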
How it was run: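 Compounds, titrated from 19.5 nM to 39.8 uM final, were pinned onto 1 uM D-luciferin or plain 100 mM potassium phosphate. After 15 min at room temperature, luciferin detection reagent was added for 30 min before the luminescence read.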

[15] = Dual reporter qHTS for agonist of Pregnane X Receptor (hPXR) against the NCATS DSHEA and TCM libraries: Fluorescence readout (AID 1920058); conditions: PXR dual reporter cells; series mostly up to 40 µM
How it was run: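 HepG2 hPXR-Luc, 2000 cells/well, 5 h attach; cpds ~24 h, 37 °C/5% CO2; CellTiter-Fluor 1 h; fluor. Ex/Em 405/540 nm = viability.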

[16] = biological target: Nuclear receptor subfamily 1 group I member 2 (Homo sapiens) (UniProt O75469); assay: Dual reporter qHTS for agonist of Pregnane X Receptor (hPXR) against the NCATS DSHEA and TCM libraries: Luminescence readout (AID 1920059); conditions: hPXR dual reporter cells, luciferase luminescence agonist; series mostly up to 40 µM
How it was run: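 hPXR-Luc HepG2 cells, 2000/well in 5% charcoal-stripped FBS medium, attached 5 h, then exposed 24 h at 37C to compounds. Viability by CellTiter-Fluor, then luciferase luminescence with ONE-Glo.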

[17] = biological target: Nuclear receptor subfamily 1 group I member 2 (Homo sapiens) (UniProt O75469); assay: Dual reporter qHTS for antagonist of Pregnane X Receptor (hPXR) against the NCATS DSHEA and TCM libraries: Luminescence Readout (AID 1920060); conditions: hPXR dual reporter cells, luciferase luminescence, antagonist mode; series mostly up to 40 µM;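 note: HepG2 cells carrying hPXR luciferase reporter stimulated with rifampicin at 2 µM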
How it was run: (§2)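 Antagonist mode: rifampicin 2 uM final co-added with compounds to hPXR-LucHepG2 cells for 24 h at 37C. Viability by CellTiter-Fluor, Ex/Em 405/540 nm, 1 h; reporter by ONE-Glo luminescence.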

[18] = Dual reporter qHTS for antagonist of Pregnane X Receptor (hPXR) against the NCATS DSHEA and TCM libraries: Fluorescence Readout (AID 1920061); conditions: PXR dual reporter cells, antagonist mode; series mostly up to 40 µM
How it was run: as §2

[19] = measured here: PEO1 parental Z-AUC
[20] = at 28.7 µM (top of the series), parasite line A
[21] = at 28.7 µM (top of the series), parasite line B

Nuclear receptor subfamily 1 group I member 2 (Homo sapiens), sequence (O75469 whole entry, looked up): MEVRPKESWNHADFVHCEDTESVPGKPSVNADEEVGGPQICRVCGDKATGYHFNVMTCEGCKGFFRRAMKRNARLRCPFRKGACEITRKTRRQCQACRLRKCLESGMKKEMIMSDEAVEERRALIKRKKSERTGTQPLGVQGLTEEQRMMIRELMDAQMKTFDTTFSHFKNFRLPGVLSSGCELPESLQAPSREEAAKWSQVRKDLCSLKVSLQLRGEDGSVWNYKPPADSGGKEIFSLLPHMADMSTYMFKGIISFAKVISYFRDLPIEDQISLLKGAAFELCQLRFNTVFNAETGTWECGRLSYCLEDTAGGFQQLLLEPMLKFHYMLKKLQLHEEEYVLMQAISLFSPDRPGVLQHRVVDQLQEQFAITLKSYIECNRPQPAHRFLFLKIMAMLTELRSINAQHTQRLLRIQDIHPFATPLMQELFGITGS
Cytochrome P450 2D6 (Homo sapiens), sequence (P10635 whole entry, looked up): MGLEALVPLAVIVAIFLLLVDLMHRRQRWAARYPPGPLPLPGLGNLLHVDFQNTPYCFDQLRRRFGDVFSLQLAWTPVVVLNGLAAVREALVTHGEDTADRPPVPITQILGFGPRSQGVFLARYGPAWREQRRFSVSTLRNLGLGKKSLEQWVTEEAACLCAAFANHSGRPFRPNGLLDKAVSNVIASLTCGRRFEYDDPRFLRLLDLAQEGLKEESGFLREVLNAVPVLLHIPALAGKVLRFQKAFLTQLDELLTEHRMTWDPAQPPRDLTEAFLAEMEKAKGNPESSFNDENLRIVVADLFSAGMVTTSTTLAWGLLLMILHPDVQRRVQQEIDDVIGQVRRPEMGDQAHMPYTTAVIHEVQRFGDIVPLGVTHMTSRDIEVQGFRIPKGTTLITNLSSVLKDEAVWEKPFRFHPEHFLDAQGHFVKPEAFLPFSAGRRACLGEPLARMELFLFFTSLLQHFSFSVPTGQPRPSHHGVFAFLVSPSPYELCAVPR
Cytochrome P450 2C9 (Homo sapiens), sequence (P11712 whole entry, looked up, canonical isoform): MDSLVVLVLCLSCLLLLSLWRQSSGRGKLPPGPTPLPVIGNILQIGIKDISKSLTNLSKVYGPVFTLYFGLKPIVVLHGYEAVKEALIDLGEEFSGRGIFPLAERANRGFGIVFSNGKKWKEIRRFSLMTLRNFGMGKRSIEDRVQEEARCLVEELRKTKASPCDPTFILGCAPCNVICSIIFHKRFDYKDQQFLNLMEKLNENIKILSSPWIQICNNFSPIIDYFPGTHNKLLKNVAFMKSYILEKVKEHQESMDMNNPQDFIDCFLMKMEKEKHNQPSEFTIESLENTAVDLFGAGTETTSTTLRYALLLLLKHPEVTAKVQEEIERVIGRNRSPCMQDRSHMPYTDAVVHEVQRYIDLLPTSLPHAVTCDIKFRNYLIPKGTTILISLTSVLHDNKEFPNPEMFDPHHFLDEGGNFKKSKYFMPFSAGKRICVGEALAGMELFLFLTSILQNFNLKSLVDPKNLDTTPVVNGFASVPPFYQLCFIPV

CCn1cc(C(=O)O)c(=O)c2cnc(N3CCNCC3)nc21
activity, negative = inhibition ([1]; at 12.8 µM (top of the series), parasite line A): 7.13% (inactive)
activity, negative = inhibition ([1]; at 12.8 µM (top of the series), parasite line B): -22.6% (inactive)
Potency [2]: inactive
Potency [3]: inactive
Potency [4]: inactive
Potency [5]: inactive
Potency [6]: inactive
Potency [7]: inactive
Potency [8]: inactive
Potency [9]: inactive

COc1ccc2[nH]c(S(=O)Cc3ncc(C)c(OC)c3C)nc2n1 (configuration not stated)
Z-AUC [10]: -1.06 (inactive)
Z-AUC [10, 19]: -0.26
Z-AUC ([10]; measured here: PEO4 Z-AUC): 0.544
Potency ([1]; parasite line B): 10 µM (active)
Potency [2]: 10 µM (active)
Potency [3]: 11.2 µM (active)
Potency [5]: 8.91 µM (active)

C[C@H]1O[C@@H](n2cc(F)c(=O)[nH]c2=O)[C@H](O)[C@@H]1O
Z-AUC [10]: 0.97 (inactive)
Z-AUC [10, 19]: 1.13
Z-AUC ([10]; measured here: PEO4 Z-AUC): 1.52
activity, negative = inhibition [1, 20]: 3.03% (inactive)
activity, negative = inhibition [1, 21]: 4.84% (inactive)
Potency [2]: inactive
Potency [3]: inactive
Potency [4]: inactive
Potency [5]: inactive
Potency [6]: inactive
Potency [7]: inactive
Potency [8]: inactive
Potency [9]: inactive

CN(N=O)C(=O)N[C@@H]1[C@@H](O)[C@H](O)[C@@H](CO)O[C@@H]1O
Z-AUC [10]: 1.08 (inactive)
Z-AUC [10, 19]: 0.655
Z-AUC ([10]; measured here: PEO4 Z-AUC): 0.737

NC(=O)c1ncn([C@@H]2O[C@H](CO)[C@@H](O)[C@H]2O)n1
Z-AUC [10]: -0.199 (inactive)
Z-AUC [10, 19]: -0.186
Z-AUC ([10]; measured here: PEO4 Z-AUC): -0.149

Cn1c(=O)c2c(ncn2CC2OCCO2)n(C)c1=O
Z-AUC [10]: -0.883 (inactive)
Z-AUC [10, 19]: -0.316
Z-AUC ([10]; measured here: PEO4 Z-AUC): 0.00528
activity, negative = inhibition [1, 20]: -11.9% (inactive)
activity, negative = inhibition [1, 21]: -9.38% (inactive)
Potency [2]: inactive
Potency [3]: inactive
Potency [4]: inactive
Potency [5]: inactive
Potency [6]: inactive
Potency [7]: inactive
Potency [8]: inactive
Potency [9]: inactive

C[C@@H]1CN(c2c(F)c(F)c3c(=O)c(C(=O)O)cn(C4CC4)c3c2F)C[C@H](C)N1
activity, negative = inhibition [1, 20]: 9.49% (inactive)
activity, negative = inhibition [1, 21]: 3.41% (inactive)
Potency [2]: inactive
Potency [3]: inactive
Potency [4]: inactive
Potency [5]: inactive
Potency [6]: inactive
Potency [7]: inactive
Potency [8]: inactive
Potency [9]: inactive

CC[C@H]1CN2CCc3cc(OC)c(OC)cc3[C@@H]2C[C@@H]1C[C@H]1NCCc2cc(OC)c(OC)cc21
Z-AUC [10]: -0.485 (inactive)
Z-AUC [10, 19]: -0.835
Z-AUC ([10]; measured here: PEO4 Z-AUC): -0.876

CC(C)c1c(C(=O)Nc2ccccc2)c(-c2ccccc2)c(-c2ccc(F)cc2)n1CC[C@@H](O)C[C@@H](O)CC(=O)O
Z-AUC [10]: -0.739 (inactive)
Z-AUC [10, 19]: -0.99
Z-AUC ([10]; measured here: PEO4 Z-AUC): -1.27

CC(=O)O[C@@]12CO[C@@H]1C[C@H](O)[C@@]1(C)C(=O)[C@H](O)C3=C(C)[C@@H](OC(=O)[C@H](O)[C@@H](NC(=O)OC(C)(C)C)c4ccccc4)C[C@@](O)([C@@H](OC(=O)c4ccccc4)[C@H]21)C3(C)C
Potency [10]: 0.0087 µM (active)
Z-AUC [10, 19]: -2.65
Z-AUC ([10]; measured here: PEO4 Z-AUC): -3.1

NC(N)=NCCC[C@H](N)C(=O)O
outcome [11]: inactive
outcome [12]: inactive
outcome [13]: inactive
max response [14]: -2.87% (inactive)
outcome [15]: inactive
outcome [16]: inactive
outcome [17]: inactive
outcome [18]: inactive

OC[C@H]1O[C@@H](O[C@@H]2[C@@H](CO)O[C@](O)(CO)[C@H]2O)[C@H](O)[C@@H](O)[C@H]1O
Z-AUC [10]: -0.433 (inactive)
Z-AUC [10, 19]: -0.31
Z-AUC ([10]; measured here: PEO4 Z-AUC): -0.255

Nc1ncnc2c1ncn2[C@@H]1O[C@H](CO)[C@@H](O)[C@H]1O
Z-AUC [10]: 0.682 (inactive)
Z-AUC [10, 19]: 0.71
Z-AUC ([10]; measured here: PEO4 Z-AUC): 1.16
activity, negative = inhibition [1, 20]: 7.65% (inactive)
activity, negative = inhibition [1, 21]: 2.17% (inactive)
Potency [2]: inactive
Potency [3]: inactive
Potency [4]: inactive
Potency [5]: inactive
Potency [6]: inactive
Potency [7]: inactive
Potency [8]: inactive
Potency [9]: inactive
